# Source: PubChem BioAssay (Tox21)
# Values joined by “and” are separate entries in the source; they are usually repeats but may differ in a detail not shown here. Equal values may be shown once. Records with an inconclusive call do not appear. A call without a number means that no potency is given here. Where a structure was tested more than once in an assay, its records may differ in their call. Active and inactive are the calls of the source. Calls come from the whole dose curve; as a rule, active = well fitted curve in the direction sought with a large enough effect in the repeat runs; inconclusive = weak or mixed curves; inactive = no such curve, though single readings can be large; an effect the other way counts as inactive or inconclusive.
# Assays:
# [1] = qHTS RealTime-Glo MT Cell Viability Assay in HepG2 cells - 24 hour (AID 1224867); settings: RealTime-Glo luminescence; series mostly up to 76.8 µM; note: nearly all actives have a fitted effect of over 50% in size
# How it was run: (§1)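 HepG2 suspension premixed with RealTime-Glo reagents is plated at 600 cells per well and left 5 h at 37 C/5% CO2. Compounds in DMSO then go in, and bioluminescence reflecting viable cell number is recorded over 40 h.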
# [2] = qHTS RealTime-Glo MT Cell Viability Assay in HEK293 cells - 32 hour (AID 1224868); settings: RealTime-Glo luminescence; series mostly up to 76.8 µM; note: top concentration of the series differs between compounds; nearly all actives have a fitted effect of over 50% in size
# How it was run: (§2)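 Reads taken at 0, 8, 16, 24, 32 and 40 h from the same wells. HEK293 cells (600/well) carried RealTime-Glo reagents from seeding, with compound added after a 5 h settle at 37 C.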
# [3] = A CellTox Green Cytotoxicity Assay to monitor cytotoxicity in HEK293 cells - 0 hour (AID 1224869); settings: CellTox Green fluorescence; series mostly up to 76.8 µM; note: nearly all actives have a fitted effect of over 50% in size
# How it was run: (§3)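 Cells (HEK293, 600/well) and dye reagent are dispensed together. After 5 h at 37 C, 23 nL compound is pinned in. Plates stay at 37 C for 40 h with fluorescence read at 0h, 8h, 16h, 24h, 32h and 40h.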
# [4] = qHTS RealTime-Glo MT Cell Viability Assay in HepG2 cells - 40 hour (AID 1224870); settings: RealTime-Glo luminescence; series mostly up to 76.8 µM; note: nearly all actives have a fitted effect of over 50% in size
# How it was run: (§4)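 Real-time viability: cells seeded at 600 per well together with NanoLuc and cell-permeant prosubstrate, compounds added after 5 h incubation. Luminescence tracked at 0, 8, 16, 24, 32 and 40 h of exposure.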
# [5] = A CellTox Green Cytotoxicity Assay to monitor cytotoxicity in HEK293 cells - 40 hour (AID 1224871); settings: CellTox Green fluorescence; series mostly up to 76.8 µM; note: nearly all actives have a fitted effect of over 45% in size
# How it was run: as §3
# [6] = qHTS RealTime-Glo MT Cell Viability Assay in HEK293 cells - 16 hour (AID 1224872); settings: RealTime-Glo luminescence; series mostly up to 76.8 µM
# How it was run: as §2
# [7] = qHTS RealTime-Glo MT Cell Viability Assay in HepG2 cells - 8 hour (AID 1224873); settings: RealTime-Glo luminescence; series mostly up to 76.8 µM; note: nearly all actives have a fitted effect of over 55% in size
# How it was run: as §4
# [8] = qHTS RealTime-Glo MT Cell Viability Assay in HEK293 cells - 40 hour (AID 1224874); settings: RealTime-Glo luminescence; max response: stronger effect = lower value; note: nearly all actives have a fitted effect of over 50% in size
# How it was run: (§5)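 Real-time viability in HEK293: signal arises when living cells convert a prosubstrate for NanoLuc in the medium, so luminescence tracks viable cell number. Compound (23 nL, DMSO) added 5 h post-seeding; kinetic reads at 0–40 h, 37 C.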
# [9] = A CellTox Green Cytotoxicity Assay to monitor cytotoxicity in HEK293 cells - 24 hour (AID 1224875); settings: CellTox Green fluorescence; series mostly up to 76.8 µM; note: nearly all actives have a fitted effect of over 45% in size
# How it was run: as §3
# [10] = A CellTox Green Cytotoxicity Assay to monitor cytotoxicity in HepG2 cells - 16 hour (AID 1224876); settings: CellTox Green fluorescence; series mostly up to 76.8 µM; note: nearly all actives have a fitted effect of over 45% in size
# How it was run: (§6)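 Cells and non-lytic dye reagent are dispensed together (600 HepG2 cells/well) and incubated 5 h before DMSO compound transfer. Kinetic fluorescence is then recorded in the same wells during 40 h at 37 C.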
# [11] = qHTS RealTime-Glo MT Cell Viability Assay in HepG2 cells - 32 hour (AID 1224877); settings: RealTime-Glo luminescence; series mostly up to 76.8 µM; note: nearly all actives have a fitted effect of over 55% in size
# How it was run: as §1
# [12] = A CellTox Green Cytotoxicity Assay to monitor cytotoxicity in HepG2 cells - 24 hour (AID 1224878); settings: CellTox Green fluorescence; series mostly up to 76.8 µM; note: nearly all actives have a fitted effect of over 45% in size
# How it was run: as §6
# [13] = A CellTox Green Cytotoxicity Assay to monitor cytotoxicity in HepG2 cells - 40 hour (AID 1224879); settings: CellTox Green fluorescence; series mostly up to 76.8 µM; note: nearly all actives have a fitted effect of over 40% in size; note: potency is the fitted concentration of half-maximal effect
# How it was run: as §6
# [14] = qHTS RealTime-Glo MT Cell Viability Assay in HEK293 cells - 0 hour (AID 1224880); settings: RealTime-Glo luminescence; series mostly up to 76.8 µM
# How it was run: as §5
# [15] = A CellTox Green Cytotoxicity Assay to monitor cytotoxicity in HEK293 cells - 32 hour (AID 1224881); settings: CellTox Green fluorescence; series mostly up to 76.8 µM; note: nearly all actives have a fitted effect of over 40% in size
# How it was run: as §3
# [16] = A CellTox Green Cytotoxicity Assay to monitor cytotoxicity in HepG2 cells - 0 hour (AID 1224882); settings: CellTox Green fluorescence; series mostly up to 76.8 µM; note: nearly all actives have a fitted effect of over 35% in size
# How it was run: as §6
# [17] = A CellTox Green Cytotoxicity Assay to monitor cytotoxicity in HepG2 cells - 32 hour (AID 1224883); settings: CellTox Green fluorescence; series mostly up to 76.8 µM; note: nearly all actives have a fitted effect of over 50% in size; note: potency is the fitted concentration of half-maximal effect
# How it was run: as §6
# [18] = A CellTox Green Cytotoxicity Assay to monitor cytotoxicity in HEK293 cells - 8 hour (AID 1224884); settings: CellTox Green fluorescence; series mostly up to 76.8 µM; note: nearly all actives have a fitted effect of over 35% in size
# How it was run: as §3
SMILES,outcome [1],Potency [2],outcome [3],outcome [4],Potency [5],Potency [6],outcome [7],max response [8],Potency [9],Potency [10],outcome [11],Potency [12],Potency [13],Potency [14],Potency [15],outcome [16],Potency [17],outcome [18],"activity change, negative = cytotoxic [2]","activity change, negative = cytotoxicity [6]"
CCOC(=O)NNc1nncc2ccccc12,inactive,inactive,inactive,inactive,inactive,inactive,inactive,3.91% (inactive) and 1.02% (inactive),inactive,inactive,inactive,inactive,inactive,inactive,inactive,inactive,inactive,inactive,,
OCc1cccnc1,inactive,inactive,inactive,inactive,inactive,inactive,inactive,-2.21% (inactive) and -1.61% (inactive),,,inactive,inactive,inactive,inactive,inactive,inactive,inactive,inactive,,
CC(c1cc2ccccc2s1)N(O)C(N)=O (stereo unspecified),inactive,inactive,inactive,inactive,,inactive,inactive,-14.9% (inactive) and -8.57% (inactive),inactive,inactive,inactive,inactive,inactive,inactive,inactive,inactive,inactive,inactive,,
CCCCN(CCCC)CCCC,inactive,inactive,inactive,inactive,inactive,inactive,inactive,6% (inactive) and 4.07% (inactive),inactive,,inactive,inactive,inactive,inactive,inactive,inactive,inactive,inactive,,
CN(C)CCC(c1ccc(Cl)cc1)c1ccccn1 (stereo unspecified),inactive,inactive,inactive,inactive,inactive,inactive,inactive,-8.75% (inactive) and -11.3% (inactive),inactive,inactive,inactive,inactive,inactive,inactive,inactive,inactive,inactive,inactive,,
CC(=O)CC(=O)Nc1ccccc1,inactive,inactive,inactive,inactive,inactive,inactive,inactive,-1.61% (inactive) and 1.86% (inactive),,inactive,inactive,inactive,inactive,inactive,inactive,inactive,inactive,inactive,,
CCCCCC1=CCCC1=O,inactive,inactive,inactive,inactive,inactive,inactive,inactive,5.34% (inactive) and -3.52% (inactive),inactive,,inactive,inactive,inactive,inactive,inactive,inactive,inactive,inactive,,
c1c[nH]cn1,inactive,inactive,inactive,inactive,inactive,inactive,inactive,11.4% (inactive) and 19.2% (inactive),inactive,inactive,inactive,inactive,inactive,inactive,inactive,inactive,inactive,inactive,,
O=C(O)c1cc(O)c(O)c(O)c1,inactive,inactive,inactive,inactive,inactive,inactive,inactive,-26.7% (inactive) and 2.18% (inactive),,inactive,inactive,inactive,inactive,inactive,inactive,inactive,inactive,inactive,,
O=S1(=O)CC=CC1,inactive,inactive,inactive,inactive,inactive,inactive,inactive,-4.83% (inactive) and 3.43% (inactive),inactive,inactive,inactive,inactive,inactive,inactive,inactive,inactive,inactive,inactive,,
O=[N+]([O-])c1ccc(/C=C/c2ccc([N+](=O)[O-])cc2S(=O)(=O)O)c(S(=O)(=O)O)c1,inactive,inactive,inactive,inactive,inactive,inactive,inactive,6.57% (inactive) and 8.56% (inactive),inactive,,inactive,inactive,inactive,inactive,inactive,inactive,inactive,inactive,,
CCCCCCCCCC,inactive,inactive,inactive,inactive,inactive,inactive,inactive,1.13% (inactive) and 22.3% (inactive),inactive,inactive,inactive,inactive,inactive,inactive,inactive,inactive,inactive,inactive,,
CCCCCCOCCO,inactive,inactive,inactive,inactive,inactive,inactive,inactive,-2.7% (inactive) and 0.672% (inactive),inactive,,inactive,inactive,inactive,inactive,inactive,inactive,inactive,inactive,,
O=S(=O)(O)c1ccc2ccccc2c1,inactive,inactive,inactive,inactive,inactive,inactive,inactive,19.4% (inactive) and -5.62% (inactive),inactive,inactive,inactive,inactive,inactive,inactive,inactive,inactive,inactive,inactive,,
COc1cc(Cc2cnc(N)nc2N)cc(OC)c1OC,inactive,inactive,inactive,inactive,inactive,inactive,inactive,-23% (inactive) and -15.6% (inactive),inactive,inactive,inactive,inactive,inactive,inactive,inactive,inactive,inactive,inactive,,
CCCCC(CC)COC(=O)CCCCC(=O)OCC(CC)CCCC (stereo unspecified),inactive,inactive,inactive,inactive,inactive,inactive,inactive,-6.84% (inactive) and 6.57% (inactive),,,inactive,inactive,inactive and 2.45 µM (active),inactive,inactive,inactive,inactive and 2.45 µM (active),inactive,,
C[Si](O[Si](C)(C)C)O[Si](C)(C)C,inactive,inactive,inactive,inactive,,inactive,inactive,1.67% (inactive) and 1.77% (inactive),inactive,inactive,inactive,inactive,inactive,inactive,inactive,inactive,inactive,inactive,,
CCCCC(CC)CO (stereo unspecified),inactive,inactive,inactive,inactive,,inactive,inactive,6.29% (inactive) and 2.53% (inactive),inactive,,inactive,inactive,inactive,inactive,inactive,inactive,inactive,inactive,,
COc1ccc(Cl)cc1C(=O)NCCc1ccc(S(=O)(=O)NC(=O)NC2CCCCC2)cc1,inactive,inactive,inactive,inactive,inactive,inactive,inactive,-19.9% (inactive) and -25.1% (inactive),inactive,inactive,inactive,inactive,inactive,,inactive,inactive,inactive,inactive,,
CC(=O)c1ccccc1,inactive,inactive,inactive,inactive,,inactive,inactive,0.254% (inactive) and 9.46% (inactive),inactive,,inactive,inactive,inactive,inactive,inactive,inactive,inactive,inactive,,
NNc1nncc2ccccc12,inactive,,inactive,inactive,inactive,,inactive,2.59% (inactive),,inactive,inactive,inactive,inactive,inactive,inactive,inactive,inactive,inactive,3.93% [at 15.8 µM] (inactive),-0.186% [at 15.8 µM] (inactive)
Cc1ccc(N(C)C)cc1,inactive,inactive,inactive,inactive,inactive,inactive,inactive,0.353% (inactive) and -2.55% (inactive),,inactive,inactive,inactive,inactive,inactive,inactive,inactive,inactive,inactive,,
CCCCCCCCCCCCCCO,inactive,inactive,inactive,inactive,inactive,inactive,inactive,-1.67% (inactive) and 1.72% (inactive),inactive,inactive,inactive,inactive,inactive,inactive,inactive,inactive,inactive,inactive,,
c1ccc2scnc2c1,inactive,inactive,inactive,inactive,inactive,inactive,inactive,13.8% (inactive) and 1.41% (inactive),,inactive,inactive,inactive,inactive,inactive,inactive,inactive,inactive,inactive,,
O=C(O)c1cc(=O)c2c(OCC(O)COc3cccc4oc(C(=O)O)cc(=O)c34)cccc2o1,inactive,inactive,inactive,inactive,inactive,inactive,inactive,0.302% (inactive) and 1.24% (inactive),inactive,,inactive,inactive,inactive,inactive,inactive,inactive,inactive,inactive,,
CN(C)CCC(c1ccccc1)c1ccccn1 (stereo unspecified),inactive,inactive,inactive,inactive,,inactive,inactive,7.85% (inactive) and 1.55% (inactive),inactive,inactive,inactive,inactive,inactive,inactive,inactive,inactive,inactive,inactive,,
